In the supplement of paper PMC6555819:

Legend:
Assay in all cases: PBM binding z-score (relative to random genomic background probes); higher = stronger binding; sequences stand for … in GC…GCGATTGACAGCGTAGAATGAAGG
[1] = test system: PPARg:RXRa DBDmut IVT, anti-RXR (DBD mutation: RXRa K156A/R161A, NR concentration 270 nM, RXRa partner concentration 90 nM)
How it was run: (§1)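 Ligand-free nuclear receptor dimers were applied to custom Agilent 4×180K protein-binding microarrays whose double-stranded probes carried direct-repeat seeds, single-nucleotide variants, half-site ablations and random human genomic background sequences in 34-nt variable regions. Incubation lasted 1 h. Binding z-scores were computed against the random background probes from regression-normalized fluorescence.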

[2] = test system: PPARg:RXRa IVT, anti-PPARg (NR concentration 270 nM, RXRa partner concentration 90 nM)
How it was run: as §1

[3] = test system: PPARg DBDmut:RXRa IVT, anti-PPARg (DBD mutation: PPARg1 K132A/R137A, NR concentration 270 nM, RXRa partner concentration 90 nM)
How it was run: as §1

[4] = test system: PPARg DBDmut IVT, anti-PPARg (DBD mutation: PPARg1 K132A/R137A, NR concentration 270 nM)
How it was run: as §1

[5] = test system: PPARg homodimer (NR concentration 180 nM)
How it was run: as §1

[6] = test system: PXR:RXRa (NR concentration 270 nM, RXRa partner concentration 90 nM)
How it was run: as §1

[7] = test system: PXR homodimer (NR concentration 270 nM)
How it was run: as §1

[8] = test system: RARa:RXR (NR concentration 270 nM, RXRa partner concentration 90 nM)
How it was run: as §1

[9] = test system: RARa homodimer (NR concentration 270 nM)
How it was run: as §1

[10] = test system: RARb:RXRa (NR concentration 270 nM, RXRa partner concentration 90 nM)
How it was run: as §1

Row | Sequence | PBM binding z-score [1] | PBM binding z-score [2] | PBM binding z-score [3] | PBM binding z-score [4] | PBM binding z-score [5] | PBM binding z-score [6] | PBM binding z-score [7] | PBM binding z-score [8] | PBM binding z-score [9] | PBM binding z-score [10]
1 | ACTAGTTGGTCGGCTGAGGTCACACACAATTCGG | 0.828 | 2.09 | 0.508 | 0.979 | 2.33 | 5 | 2.11 | 4.72 | 1.23 | 3.08
2 | TCTTGTAGATCAACAAGAGGTTAAGAAAGATCGA | 1.35 | 0.865 | 0.785 | 0.787 | -0.0436 | 1.27 | 0.0734 | 1.63 | -0.225 | 0.99
3 | CCGACTAGGGCAGAAAGGTTACCATACCATCCGG | 2.95 | 2.6 | -0.185 | -0.946 | 1.12 | 1.24 | -0.00781 | 1.86 | 0.161 | 2.24
4 | CCTACTGGGTCAAAAAGGTCATTGATGCCGATAA | 5.6 | 6.85 | 0.701 | -0.419 | 4.23 | 6.02 | 9.56 | 6.15 | 2.31 | 4.66
5 | ATACCAAGGAGATCGTGAGGTCGTTGATACTAAC | -0.488 | -0.258 | -0.211 | 0.112 | 0.128 | 1.65 | 1.21 | 0.973 | -0.464 | 0.331
6 | CCTTACGGGTCTCGAGGTTATAGCACGACGAGCG | -0.507 | 0.298 | -0.399 | -0.982 | 0.167 | 0.396 | -0.353 | 0.806 | -0.452 | 0.666
7 | AGAATGAGGTTATACGTCGATCAGGGAAGAAAGT | 2.6 | 2.09 | 0.671 | 0.354 | 0.876 | 0.925 | 0.396 | 1.51 | 0.313 | 1.34
8 | CCTAGTTGGTCAGGAGCTCACACACCGGATATGA | 0.512 | 0.377 | 0.181 | -0.1 | 0.317 | -0.386 | -0.151 | -0.201 | 0.575 | 0.469
9 | TAGCCTAGGTAAGATCGGGCCAGTATACGCTATA | -0.504 | -0.0138 | -2.06 | -1.02 | -0.948 | -0.638 | -0.73 | -0.261 | -1.46 | -1.22
10 | TCAGACAGGTGACGGTAACTCAGGTACGCAGTCG | 2.24 | 1.37 | 0.209 | 0.0566 | 0.126 | 0.109 | -0.211 | 0.171 | 0.103 | 0.885
11 | ATACCAAGGTGATCCTGAGGTCGTTGATACTAAC | 0.567 | 1.08 | 0.87 | 0.266 | 0.931 | 3.21 | 1.41 | 2.34 | 0.52 | 1.39
12 | CCTGCTAGGTCATGGTTAGCTAATCTACAGTATG | 4.51 | 3.71 | 1.31 | 0.491 | 3.42 | 1.38 | -0.137 | 2.44 | -0.015 | 3.65
13 | CAAACTAGGTCAGAGGTCAAAGTCGAGCCAACCA | 8.29 | 8.85 | 2.06 | 4.69 | 5.7 | 6.37 | 2.49 | 8.36 | 2.29 | 5.18
14 | GCTATTAGTTGAAAGGGCAACCGCATGATTCTCG | 0.567 | 1.26 | -0.261 | -0.166 | 1.06 | 0.577 | 0.17 | 1.39 | 0.567 | 1.71
15 | TCAATTAGTTGAAGGGCAACCGACGAGTCCGTTT | 1.84 | 0.225 | -0.0622 | 0.241 | -0.0858 | 0.533 | 0.791 | 0.357 | -0.199 | 1.54
16 | CCTGCTAGGTCATTGTCAGCTAATCTACAGTATG | 4.13 | 3.2 | 0.372 | 0.337 | 0.865 | 1.12 | -0.0805 | 1.77 | 0.00948 | 3.55
17 | ATATGTCGGTTACATCCGGGTCATTCAGGCTATG | 2.55 | 3.18 | 2.61 | 1.84 | 1.05 | 2.85 | 2.72 | 2.88 | 0.00144 | 1.91
18 | TCATATAGGGAAACAGGTGAAAGTCCGTAAGTTA | 3.73 | 2.71 | 0.703 | 0.846 | 1.02 | 0.713 | 0.608 | 0.541 | 1.28 | 0.516
19 | TCTTGTAGATCAACAGGAGGTTATGAAAGATCGA | 1.42 | 0.582 | 0.881 | 1.46 | -0.255 | 0.762 | -0.367 | 0.694 | -0.449 | 0.283
20 | ATCTCTAGGTAAGAGTTCAGTGAATCCCGAGGAT | 1.35 | 2.7 | 0.769 | 1.17 | 1.09 | 2.32 | 2.16 | 0.952 | 0.264 | 1.96
21 | CCTAGTTGGTCAAGGCCACACACGCTATAGGTAC | 1.25 | 1.16 | 0.294 | 0.121 | 1 | 0.291 | 1.6 | 0.34 | 0.796 | 1.76
22 | GCAAATAGGTAATACAAGGTGAAAGTCCGATTGT | 3.46 | 2.55 | 0.642 | 0.68 | 0.192 | 0.778 | 0.202 | 1.44 | 0.308 | 0.635
23 | TAGCCTAGGTCAGATCGGGCCAATATACGCTATA | 0.525 | 1.37 | -0.296 | -0.715 | 0.782 | 2.21 | -0.489 | 1.9 | -0.0136 | 2.94
